Compounds with a hit are over-represented: about 8.1% of the library has one in this group of screens.
MCF10A rerep: inducers of DNA re-replication in MCF 10A breast cells. MCF 10A DNA re-replication, Hoechst nuclear intensity, 48 h. Potency, µM (top dose mostly 46.1 µM), for inactives: at the highest dose activity, positive = re-replication, actives largely listed as activators. 350,000 tested, 2.9% active; further: % of control where 0% means no effect; nearly all actives have a fitted effect of over 50% in size
SW480 rerep: DNA re-replication induction in SW480 cells; 340,000 tested, 1.8% active; AID 624297; Potency, µM (series often up to 46.1 µM), for the others: top-dose re-replication activation, actives largely listed as activators; SW480 DNA re-replication, Hoechst DNA content imaging, 48 h; further: % of control where 0% means no effect; nearly all actives have a fitted effect of over 55% in size
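Readout is total intensity of Hoechst-stained nuclei, excited at 405 nm and collected at 500-530 nm. Compound treatment lasted 48 hr at 37 C in 5% CO2 before staining.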
ELG1 repair inh: blocks ELG1-dependent DNA repair in HEK293T cells; 330,000 tested, 2.3% active; Potency, µM (highest dose often 46.1 µM), without a hit: at the highest dose activity change, negative = inhibition, actives largely listed as inhibitors; HEK293T ELG1-luciferase reporter, luminescence, 16 h; DNA damage induced by 5-fluorouridine; further: on the % scale 0 is the no-effect control and ±100 the full control effect; nearly all actives have a fitted effect of over 55% in size
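5-Fluorouridine DNA damage + compound/DMSO, 2,000 cells/well, 16 h, 37 °C/5% CO2. ONE-Glo, 30 min RT, luminescence. Readout = decrease in reporter signal.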
KB-V1 cytotox: kills drug-selected multidrug resistant KB-V1 cells; Potency, µM (titrated, usually from 46.1 µM), most hits filed as cytotoxic; AID 1347076; KB-V1 MDR cells viability, CellTiter-Glo, 72 h; 400,000 tested, 3.4% active; further: on the % scale 0 is the no-effect control and ±100 the full control effect; nearly all actives have a fitted effect of over 60% in size
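KB-V1 MDR subline cells in DMEM (phenol-red free, 10% FBS) exposed to compounds in qHTS concentration series for 72 h at 37 degrees C. Viability read by CellTiter-Glo luminescence; concentration-effect curves fitted after normalization and correction.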
KB-3-1 cytotox: kills parental KB-3-1 adenocarcinoma cells; KB-3-1 viability, CellTiter-Glo ATP luminescence, 72 h; AID 1347075; Potency, µM (titrated, usually from 46.1 µM), hits mostly cytotoxic; 400,000 tested, 1.4% active; further: on the % scale 0 is the no-effect control and ±100 the full control effect; nearly all actives have a fitted effect of over 60% in size
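KB-3-1 parental drug-naive adenocarcinoma cells in DMEM/10% FBS, incubated 72 h at 37 C with pin-transferred compounds across a concentration series. Viability by CellTiter-Glo luminescence; concentration-response curves fitted after normalization.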
Numbers without * were called inactive; i = inactive; ? = inconclusive; · = no result shown; [ ] = dose if it differs, or a comment. The call rests on the fitted dose curve; in most records, active means well fitted curve in the direction sought with a large enough effect; inconclusive means small, poorly fitted or top-dose-only effect, or another doubt; inactive means no such curve, though single readings can be large; an effect the other way counts as inactive or inconclusive. Potency means the concentration at half of the fitted maximal effect.

SMILES	MCF10A rerep	SW480 rerep	ELG1 repair inh	KB-V1 cytotox	KB-3-1 cytotox
CCC(C)NCCCCOc1ccc(Cl)cc1C (stereo unspecified)	?	?	11%	16µM*	i
CCC(=O)NCCc1nc(-c2ccccc2)no1	-4%	-10%	·	i	i
Cc1cc(C)cc(NC(=O)C2CCN(S(=O)(=O)c3ccc4c(c3)NC(=O)C(C)S4)CC2)c1 (stereo unspecified)	18%	-27%	?	i	i
Cc1ccc2cc(COC(=O)C3CCCO3)c(=O)[nH]c2c1 (stereo unspecified)	-2%	-5%	-4%	12µM*	?
O=C(CSc1nnc(-c2cccnc2)n1-c1ccc(SC(F)F)cc1)N1CCCc2ccccc21	?	?	?	i	i
Cc1ccc(CONC(=O)c2ccc(OC(F)F)cc2)cc1	-1%	-12%	?	i	i
Cc1cc(C)cc(NC(=O)C2C3C=CC4(O3)C2C(=O)N(CCCN2CCCC2)C4C(=O)NC2CCCC(C)C2C)c1 (stereo unspecified)	0%	-4%	15%	i	i
O=C(NCCN1CCOCC1)c1cc(-c2ccc(Cl)cc2)on1	-6%	3%	14%	21µM*	i
CCOC(=O)c1c(C)oc2nc(C)nc(N3CCN(c4cccc(C(F)(F)F)c4)CC3)c12	·	·	·	16µM*	?
CC(C)CC(N)c1csc(NC(=O)c2cc(C(C)(C)C)nn2Cc2ccccc2)n1 (stereo unspecified)	·	·	·	18µM*	?
O=C1NC(=O)/C(=C/c2ccc(-c3cc(C(=O)O)ccc3Cl)o2)S1	?	-2%	1%	i	i
Nc1nc(N)nc(-c2cc(O)ccc2O)n1	?	?	1.2µM*	i	?
CN(c1ccccc1C(=O)Nc1ccc(F)c(F)c1)S(C)(=O)=O	3%	10%	8%	i	i
Cc1ccc(NC(=O)c2nc[nH]c2C(=O)N2CCN(C(=O)OC(C)(C)C)CC2)cc1	?	-6%[9.22 µM]	?	i	i
Cc1ccccc1OCC(=O)Nc1ccccc1N1CCCCC1	?	?	?	15µM*	?
O=c1c2ccccc2nc2n1CCN2Cc1ccc(Cl)cc1	-6%	-13%	-19%	4.6µM*	16µM*
O=C(Nc1ccn(Cc2ccccc2F)n1)c1ccc(COc2ccccc2Cl)cc1	?	5%	?	2.6µM*	?
CN(C)C(=O)c1ccc(NC(=O)c2cccc(S(=O)(=O)N3CCN(Cc4ccccc4)CC3)c2)cc1	6%	-3%	·	i	i
Cc1cc(-c2ccc(C)c(S(=O)(=O)N3CCC(C)CC3)c2)on1	·	·	·	?	i
C/C(=N\NC(=O)c1ccc2nc[nH]c2c1)c1ccc([N+](=O)[O-])cc1	·	·	6%	·	·
CCn1c(NC(=O)c2ccc(C)cc2)c2ccccc2nc1=O	7%	-2%	12%	12µM*	i
COc1cc2c(c(OC)c1OC)C(=O)CC2	-1%	-15%	15%	i	i
O=C(C[n+]1ccc(/C=C/c2ccccc2)cc1)c1ccc2c(c1)OCCO2	15%	?	?	?	12µM*
CCOc1ccc2nc(NC(=O)c3ccoc3C)sc2c1	21%	-5%[9.22 µM]	?	8.2µM*	10µM*
Cc1cc(C)n2nc(SCC(=O)Nc3ccccc3)nc2n1	1%	-1%	-2%	?	i
